Assay results taken from the supplement of paper PMC11732987, “Enantioselective OTUD7B fragment discovery through chemoproteomics screening and high-throughput optimisation” (Communications Chemistry, 2025).

Experiments:
Test in all cases: log2 ratio of Biotin-Ahx-Ub-VS probe labelling (fragment/DMSO); higher = less target engagement (more negative = stronger competition), active = hit call of the paper (q ≤ 0.05, log2 ratio ≤ -1)
Conditions in all cases: compound concentration: 200 uM; treatment time: 3 h
ALG13 = biological target: T1, ALG13 (UniProt Q9NP73)
T1 sequence (whole entry): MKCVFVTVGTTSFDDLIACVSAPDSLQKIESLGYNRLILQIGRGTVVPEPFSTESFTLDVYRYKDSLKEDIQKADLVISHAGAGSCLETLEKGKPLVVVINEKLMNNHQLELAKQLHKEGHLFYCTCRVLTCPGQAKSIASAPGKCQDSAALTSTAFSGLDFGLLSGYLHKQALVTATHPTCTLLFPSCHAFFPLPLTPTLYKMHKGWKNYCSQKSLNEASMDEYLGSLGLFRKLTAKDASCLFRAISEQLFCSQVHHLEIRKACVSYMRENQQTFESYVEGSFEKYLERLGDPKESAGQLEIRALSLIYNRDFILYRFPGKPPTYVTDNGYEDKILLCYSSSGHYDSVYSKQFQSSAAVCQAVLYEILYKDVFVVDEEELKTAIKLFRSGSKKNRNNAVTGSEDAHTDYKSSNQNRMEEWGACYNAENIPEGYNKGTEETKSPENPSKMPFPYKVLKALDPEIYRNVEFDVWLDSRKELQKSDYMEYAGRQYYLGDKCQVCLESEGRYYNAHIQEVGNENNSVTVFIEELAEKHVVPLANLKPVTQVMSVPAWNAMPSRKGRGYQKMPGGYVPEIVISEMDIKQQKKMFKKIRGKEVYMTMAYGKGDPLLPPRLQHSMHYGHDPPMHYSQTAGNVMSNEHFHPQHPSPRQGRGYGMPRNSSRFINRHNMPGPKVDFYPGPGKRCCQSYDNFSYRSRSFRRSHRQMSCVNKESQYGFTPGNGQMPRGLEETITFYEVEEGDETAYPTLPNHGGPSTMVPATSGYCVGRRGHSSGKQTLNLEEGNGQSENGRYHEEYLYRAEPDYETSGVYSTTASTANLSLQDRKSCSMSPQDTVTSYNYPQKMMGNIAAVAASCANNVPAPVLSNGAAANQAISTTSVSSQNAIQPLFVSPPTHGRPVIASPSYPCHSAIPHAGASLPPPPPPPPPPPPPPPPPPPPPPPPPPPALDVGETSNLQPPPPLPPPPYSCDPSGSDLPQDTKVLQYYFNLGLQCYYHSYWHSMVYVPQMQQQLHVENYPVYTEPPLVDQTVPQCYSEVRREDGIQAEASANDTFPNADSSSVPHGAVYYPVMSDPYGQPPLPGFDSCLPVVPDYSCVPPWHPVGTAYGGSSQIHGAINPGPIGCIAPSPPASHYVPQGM
Procedure, shortened: (§1)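 Labelling with Biotin-Ahx-Ub-VS (0.5 µM final, 1 h) followed a 3 h triplicate treatment of HEK293T lysate (495 µg per sample, Tris/CHAPS/IGEPAL buffer with protease inhibitors) with fragment at 200 µM or vehicle. Labelled DUBs were NeutrAvidin-enriched, digested with LysC and trypsin, and run by diaPASEF LC-MS/MS. The values, average log2 fragment/vehicle ratios by unpaired t-test, come from global-median-normalised Spectronaut label-free quantities. Proteins with ≥2 unique peptides were used.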

ATXN3 = ATXN3 (UniProt P54252)
ATXN3, sequence (P54252 whole entry): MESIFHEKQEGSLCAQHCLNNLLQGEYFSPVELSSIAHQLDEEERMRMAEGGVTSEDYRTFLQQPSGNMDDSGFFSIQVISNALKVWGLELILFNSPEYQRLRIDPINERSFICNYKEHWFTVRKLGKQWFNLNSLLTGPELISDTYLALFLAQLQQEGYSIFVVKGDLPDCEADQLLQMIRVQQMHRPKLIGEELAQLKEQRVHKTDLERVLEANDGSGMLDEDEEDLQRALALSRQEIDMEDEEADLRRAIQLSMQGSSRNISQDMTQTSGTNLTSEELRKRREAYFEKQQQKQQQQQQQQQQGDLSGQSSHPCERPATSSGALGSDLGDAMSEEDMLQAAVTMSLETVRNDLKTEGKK
Procedure, shortened: as §1

BAP1 = biological target: T2, BAP1 (UniProt Q92560)
T2 sequence (whole entry): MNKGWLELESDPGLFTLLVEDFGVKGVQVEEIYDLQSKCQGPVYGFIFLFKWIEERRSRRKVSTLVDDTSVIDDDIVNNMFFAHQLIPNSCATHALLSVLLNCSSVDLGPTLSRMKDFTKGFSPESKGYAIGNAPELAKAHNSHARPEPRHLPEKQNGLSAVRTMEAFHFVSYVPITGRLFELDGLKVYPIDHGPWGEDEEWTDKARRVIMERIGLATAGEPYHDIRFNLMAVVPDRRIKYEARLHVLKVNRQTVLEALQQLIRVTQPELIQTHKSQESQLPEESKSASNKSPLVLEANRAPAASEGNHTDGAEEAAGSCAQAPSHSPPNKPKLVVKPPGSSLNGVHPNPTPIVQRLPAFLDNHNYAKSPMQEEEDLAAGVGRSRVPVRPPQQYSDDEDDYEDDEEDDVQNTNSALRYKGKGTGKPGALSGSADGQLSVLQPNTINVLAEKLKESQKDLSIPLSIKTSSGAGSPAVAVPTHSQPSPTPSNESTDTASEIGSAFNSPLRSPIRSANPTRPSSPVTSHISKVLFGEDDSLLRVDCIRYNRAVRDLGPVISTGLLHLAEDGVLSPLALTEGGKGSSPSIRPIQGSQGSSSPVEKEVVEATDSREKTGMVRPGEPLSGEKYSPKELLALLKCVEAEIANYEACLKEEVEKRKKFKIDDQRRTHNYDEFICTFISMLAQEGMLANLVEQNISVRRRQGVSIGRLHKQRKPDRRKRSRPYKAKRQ
Procedure, shortened: as §1

EIF3F = EIF3F (UniProt O00303)
EIF3F, sequence (O00303 whole entry): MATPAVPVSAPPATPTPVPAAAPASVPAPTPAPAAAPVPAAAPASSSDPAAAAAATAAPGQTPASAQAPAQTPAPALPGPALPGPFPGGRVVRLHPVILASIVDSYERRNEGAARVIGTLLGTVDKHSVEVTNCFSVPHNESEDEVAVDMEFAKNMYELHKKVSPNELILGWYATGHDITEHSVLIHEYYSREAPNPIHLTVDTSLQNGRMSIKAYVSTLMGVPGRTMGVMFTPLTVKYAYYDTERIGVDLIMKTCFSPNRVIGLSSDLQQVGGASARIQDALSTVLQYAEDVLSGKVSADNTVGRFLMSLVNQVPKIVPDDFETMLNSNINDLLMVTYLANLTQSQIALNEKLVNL
Procedure, shortened: as §1

EIF3H = EIF3H (UniProt O15372)
EIF3H, sequence (O15372 whole entry): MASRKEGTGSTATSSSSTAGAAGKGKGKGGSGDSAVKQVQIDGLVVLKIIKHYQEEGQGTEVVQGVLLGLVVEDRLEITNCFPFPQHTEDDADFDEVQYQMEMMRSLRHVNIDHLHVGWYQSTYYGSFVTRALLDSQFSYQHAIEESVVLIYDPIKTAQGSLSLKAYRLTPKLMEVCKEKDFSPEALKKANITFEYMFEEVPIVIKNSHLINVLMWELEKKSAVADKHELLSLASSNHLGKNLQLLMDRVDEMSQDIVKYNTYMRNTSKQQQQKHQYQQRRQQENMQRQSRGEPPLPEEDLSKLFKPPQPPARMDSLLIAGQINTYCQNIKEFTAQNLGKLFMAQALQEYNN
Procedure, shortened: as §1

FAM105A = biological target: T3, FAM105A (UniProt Q9NUU6)
T3 sequence (whole entry): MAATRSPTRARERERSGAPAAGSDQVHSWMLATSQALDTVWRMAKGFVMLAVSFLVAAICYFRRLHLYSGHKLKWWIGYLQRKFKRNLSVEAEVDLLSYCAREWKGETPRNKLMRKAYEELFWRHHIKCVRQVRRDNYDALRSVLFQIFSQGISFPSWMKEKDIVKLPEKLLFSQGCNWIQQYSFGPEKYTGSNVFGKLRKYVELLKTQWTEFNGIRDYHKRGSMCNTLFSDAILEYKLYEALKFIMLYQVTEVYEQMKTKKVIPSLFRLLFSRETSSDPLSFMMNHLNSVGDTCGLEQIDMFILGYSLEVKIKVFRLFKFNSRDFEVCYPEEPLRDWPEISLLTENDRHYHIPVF
Procedure, shortened: as §1

OTUB1 = OTUB1 (UniProt Q96FW1)
OTUB1, sequence (Q96FW1 whole entry): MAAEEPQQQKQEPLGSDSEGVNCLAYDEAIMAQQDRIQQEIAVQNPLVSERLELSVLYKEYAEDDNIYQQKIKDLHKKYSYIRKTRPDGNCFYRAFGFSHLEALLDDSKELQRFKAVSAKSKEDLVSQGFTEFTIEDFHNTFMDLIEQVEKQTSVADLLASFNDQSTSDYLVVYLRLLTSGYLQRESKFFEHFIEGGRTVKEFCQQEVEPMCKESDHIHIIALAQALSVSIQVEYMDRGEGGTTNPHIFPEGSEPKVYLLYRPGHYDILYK
Procedure, shortened: as §1

OTUD4 = biological target: T4, OTUD4 (UniProt Q01804)
T4 sequence (whole entry): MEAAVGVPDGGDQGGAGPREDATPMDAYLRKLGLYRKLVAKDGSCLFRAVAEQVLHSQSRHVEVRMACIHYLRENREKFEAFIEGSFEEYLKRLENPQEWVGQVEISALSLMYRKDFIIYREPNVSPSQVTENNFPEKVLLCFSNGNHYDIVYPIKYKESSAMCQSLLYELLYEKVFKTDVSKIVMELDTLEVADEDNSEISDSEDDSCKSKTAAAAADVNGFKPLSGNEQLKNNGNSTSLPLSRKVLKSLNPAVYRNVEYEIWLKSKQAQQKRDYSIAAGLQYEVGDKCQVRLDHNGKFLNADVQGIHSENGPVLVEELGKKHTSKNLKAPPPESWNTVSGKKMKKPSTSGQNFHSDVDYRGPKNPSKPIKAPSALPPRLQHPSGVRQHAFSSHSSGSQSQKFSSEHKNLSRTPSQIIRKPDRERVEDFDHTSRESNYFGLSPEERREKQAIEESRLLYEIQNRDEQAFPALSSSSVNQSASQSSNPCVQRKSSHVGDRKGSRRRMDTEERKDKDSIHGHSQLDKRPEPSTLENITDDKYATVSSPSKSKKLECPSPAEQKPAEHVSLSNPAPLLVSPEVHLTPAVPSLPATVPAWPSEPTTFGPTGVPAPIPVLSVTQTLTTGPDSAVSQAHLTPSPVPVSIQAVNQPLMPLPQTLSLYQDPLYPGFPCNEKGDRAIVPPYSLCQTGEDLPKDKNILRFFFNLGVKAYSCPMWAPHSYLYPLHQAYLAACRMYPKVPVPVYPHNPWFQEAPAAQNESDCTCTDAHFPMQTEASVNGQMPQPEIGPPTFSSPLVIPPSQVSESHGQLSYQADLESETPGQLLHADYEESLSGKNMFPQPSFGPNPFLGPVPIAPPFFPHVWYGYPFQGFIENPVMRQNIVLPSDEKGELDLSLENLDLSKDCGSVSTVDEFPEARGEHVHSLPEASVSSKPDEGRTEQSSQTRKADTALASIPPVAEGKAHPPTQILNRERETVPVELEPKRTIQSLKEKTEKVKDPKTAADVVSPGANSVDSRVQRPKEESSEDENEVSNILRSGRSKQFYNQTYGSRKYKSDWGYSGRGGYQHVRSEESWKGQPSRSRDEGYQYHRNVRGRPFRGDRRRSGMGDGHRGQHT
Procedure, shortened: as §1

OTUD5 = biological target: T5, OTUD5 (UniProt Q96G74)
T5 sequence (whole entry): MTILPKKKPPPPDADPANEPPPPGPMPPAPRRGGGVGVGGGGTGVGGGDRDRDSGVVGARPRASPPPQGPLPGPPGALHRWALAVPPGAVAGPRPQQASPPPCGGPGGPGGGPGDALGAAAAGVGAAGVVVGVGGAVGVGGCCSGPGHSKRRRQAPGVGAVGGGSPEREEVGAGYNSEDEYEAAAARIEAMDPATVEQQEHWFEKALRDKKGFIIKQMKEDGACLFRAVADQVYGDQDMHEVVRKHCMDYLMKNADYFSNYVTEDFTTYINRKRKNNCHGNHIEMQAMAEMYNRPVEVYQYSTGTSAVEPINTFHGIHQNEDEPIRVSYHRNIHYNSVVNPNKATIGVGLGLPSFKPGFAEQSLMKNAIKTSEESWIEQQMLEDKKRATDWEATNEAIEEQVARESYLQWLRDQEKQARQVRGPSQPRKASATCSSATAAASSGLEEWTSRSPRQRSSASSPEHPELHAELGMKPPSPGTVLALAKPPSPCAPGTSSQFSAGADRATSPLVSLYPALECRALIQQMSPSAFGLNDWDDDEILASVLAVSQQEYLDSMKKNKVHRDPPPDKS
Procedure, shortened: as §1

Measured: log2 ratio of Biotin-Ahx-Ub-VS probe labelling

Cc1nc(CN2CCN(C(=O)CCl)CC2)cs1
inactive: ALG13 0.271 | ATXN3 -0.309 | BAP1 -0.469 | EIF3F -0.26 | EIF3H 0.0747 | FAM105A 0.151 | OTUB1 0.0298 | OTUD4 -0.0355 | OTUD5 -0.265
